This note sets out measurements from PubChem BioAssay.

Active and inactive are the calls of the source.

One assay has as its target Albumin (Bos taurus) (UniProt P02769). The experiment in a line: bovine serum albumin binders on microarray, profiling panel, artefact control for SMM control protein annotation, biochemical, small-molecule microarray, Alexa647 label, 635/667 nm fluorescence (AID 1118).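 Further: score merges 667 nm emission intensity and signal-to-noise per printed compound spot.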 The following applies: BSA-A647 binding, fluorescence 635 nm, higher = more signal.
A short description of assay [1]: small-molecule microarray binders of probe aXIP, primary screen, biochemical, NeuroSMM set, 635/667 nm fluorescence (AID 1119).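 Further: probe is the protein aXip251-270 applied at 1 µg/mL to compound-printed slides; binding of probe to printed compounds measured as 667 nm fluorescence plus signal to noise.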 The following applies: higher = more signal, called active from +8 up or from −8 down.
A short description of assay [2]: small-molecule binders of probe aNOTCH3, primary screen, biochemical, small-molecule microarray, 635/667 nm fluorescence (AID 1120).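 Further: probe is a biotin-tagged antibody raised against NOTCH3 rather than NOTCH3 protein; score merges spot fluorescence near 667 nm with spot signal to noise.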 The following applies: higher = more signal.
Assay [3] in a line: small-molecule binders of probe aNOTCH2, primary screen, biochemical, small-molecule microarray, 635/667 nm fluorescence (AID 1121).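 Further: score merges feature fluorescence read at 667 nm with its signal to noise.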 The following applies: higher = more signal.
Assay [4] concerns the target Carbonic anhydrase 2 (Homo sapiens) (UniProt P00918). The experiment in a line: CAII small-molecule binders, profiling panel, biochemical, small-molecule microarray, Alexa647-labelled CAII (AID 1122). The following applies: CAII-A647 binding fluorescence, higher = more signal.
Assay [5] is described as follows: COS7 lysate on small-molecule microarray, probe aHis, 635 nm (AID 1123).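 Further: z-score combines 667nm fluorescence intensity with signal-to-noise per printed compound spot.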 The following applies: COS7 cell lysate, fluorescence, higher = more signal.
Assay [6] is described as follows: compound binding in COS7 lysate, probe aLAP1, primary screen, cell lysate, small-molecule microarray (AID 1124).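 Further: lysate comes from COS7 cells expressing LAP1 and is applied at 0.3 µg/mL; score merges spot fluorescence near 667 nm with signal-to-noise over triplicate slides.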 The following applies: probe aLAP1, fluorescence, higher = more signal.
The subject of the next assay is Sam68 (KHDRBS1). The experiment in a line: Sam68 small-molecule binders, primary screen, biochemical, small-molecule microarray, 635 nm fluorescence (AID 1125).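 Further: score merges 667 nm channel intensity with signal to noise over triplicate slides.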 The following applies: small-molecule microarray binding, higher = more signal.
The subject of assay [7] is Chordin-like protein 2 (CHRDL2). The experiment in a line: CHRDL2 small-molecule binders, primary screen, biochemical, small-molecule microarray, 635 nm fluorescence (AID 1126).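 Further: printed compound slides probed with Chrdl2 protein at 4 µg/mL for 1 h at 4 C; score merges 667 nm emission intensity with signal to noise over three replicate slides.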 The following applies: small-molecule microarray binding, fluorescence 635 nm; higher = more signal.
The target in assay [8] is Concanavalin-A (Canavalia ensiformis) (UniProt P02866). The experiment in a line: ConA small-molecule binders, primary screen, artefact control for SMM control protein annotation, biochemical, small-molecule microarray, Alexa647 label, 635 nm (AID 1127).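 Further: z combines 667 nm emission intensity with signal-to-noise across three replicate slides.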 The following applies: ConA-A647 binding fluorescence, higher = more signal.
The nature of assay [9]: anti-His antibody binders, primary screen, artefact control for SMM control protein annotation, biochemical, small-molecule microarray, 635 nm fluorescence (AID 1128).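 Further: score merges feature fluorescence with signal-to-noise for each printed compound spot.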 The following applies: anti-His Alexa647 antibody binding, higher = more signal.
The subject of assay [10] is Human papillomavirus type 1a E7 protein (residues 1-88). The experiment in a line: HPV1a E7 small-molecule binders, primary screen, biochemical, small-molecule microarray, residues 1-88, 635 nm (AID 1129). The following applies: small-molecule microarray binding, fluorescence 635 nm; higher = more signal.
Assay [11] deals with Focal adhesion kinase 1 (Homo sapiens) (UniProt Q05397). Put plainly: small-molecule microarray binders of FAK, primary screen, biochemical, 635/667 nm fluorescence, BSA, DTT (AID 1130).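 Further: composite of spot emission at 667 nm and signal to noise over triplicate slides.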 The following applies: PTK2 binding, 635 nm fluorescence, higher = more signal.
The test system of assay [12] is Fibrinogen (Alexa647-labelled). The experiment in a line: fibrinogen binders on compound microarrays, profiling panel, artefact control for SMM control-protein annotation, biochemical, small-molecule microarray, 635/667 nm fluorescence (AID 1131).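 Further: z-score merges 667 nm fluorescence with per-spot signal-to-noise over triplicate slides.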 The following applies: fibrinogen-A647 binding fluorescence, higher = more signal.
For assay [13], the target named is Follistatin (Homo sapiens) (UniProt P19883). The experiment in a line: follistatin binders on small-molecule microarrays, primary screen, biochemical, small-molecule microarray, 635/667 nm fluorescence (AID 1132). The following applies: FST binding, 635 nm fluorescence, higher = more signal.
The target of assay [14] is Fibroblast growth factor 2 (Homo sapiens) (UniProt P09038). The experiment in a line: FGF2 binders on small-molecule microarrays, primary screen, biochemical, small-molecule microarray, 635/667 nm fluorescence (AID 1133). The following applies: small-molecule microarray binding, FGF2, fluorescence 635/667; higher = more signal.
Assay [15] is described as follows: mitochondrial membrane potential change in A549 cells, profiling panel, cell-based, JC-1 fluorescence, basal, 24 h, 100 nL (AID 1138).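 Further: A549 lung adenocarcinoma cells under basal conditions with no added stimulus; test concentration not given here.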 The following applies: higher = more signal.
A further assay concerns Lefty1. Put plainly: Lefty1 binders on small-molecule microarrays, primary screen, biochemical, small-molecule microarray, 635/667 nm fluorescence (AID 1139). The following applies: small-molecule microarray binding, fluorescence 635/667; higher = more signal.
Assay [16] deals with wheat germ agglutinin (Triticum aestivum), Alexa647-labelled. The experiment in a line: wheat germ agglutinin binders on compound microarrays, profiling panel, artefact control for SMM control-protein annotation, biochemical, small-molecule microarray, 635/667 nm fluorescence (AID 1140).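 Further: score merges 667 nm feature emission with signal to noise over triplicate slides.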 The following applies: WGA-A647 binding, 635 nm fluorescence, higher = more signal.
In assay [17] the target is Luciferin 4-monooxygenase (Photinus pyralis) (UniProt P08659). Put plainly: firefly luciferase enzyme inhibitors, primary screen, biochemical, luminescence, purified enzyme, 2006 set (AID 1141).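 Further: cell-free assay with purified firefly luciferase at 100 ng per well in PBS; test concentration not given here.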 The following applies: SteadyGlo luminescence, 30 min, higher = more signal, called active from +8 up or from −8 down.
Luciferin 4-monooxygenase (Photinus pyralis), sequence (P08659 whole entry, looked up): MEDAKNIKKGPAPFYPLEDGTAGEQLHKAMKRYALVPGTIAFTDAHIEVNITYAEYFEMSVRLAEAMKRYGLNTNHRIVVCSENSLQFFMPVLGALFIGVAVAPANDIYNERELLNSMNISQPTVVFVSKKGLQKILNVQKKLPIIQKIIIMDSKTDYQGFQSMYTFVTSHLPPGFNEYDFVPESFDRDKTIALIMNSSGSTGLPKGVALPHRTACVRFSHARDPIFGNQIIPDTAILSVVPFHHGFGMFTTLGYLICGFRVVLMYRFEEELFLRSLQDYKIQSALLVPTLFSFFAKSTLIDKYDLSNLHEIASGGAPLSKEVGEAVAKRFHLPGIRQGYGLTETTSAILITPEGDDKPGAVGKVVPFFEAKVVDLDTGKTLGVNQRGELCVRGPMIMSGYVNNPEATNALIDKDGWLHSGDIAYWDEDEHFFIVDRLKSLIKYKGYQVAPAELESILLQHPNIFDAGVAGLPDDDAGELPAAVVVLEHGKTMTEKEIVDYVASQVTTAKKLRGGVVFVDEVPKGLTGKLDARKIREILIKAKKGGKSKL

Focal adhesion kinase 1 (Homo sapiens), sequence (Q05397 whole entry, looked up): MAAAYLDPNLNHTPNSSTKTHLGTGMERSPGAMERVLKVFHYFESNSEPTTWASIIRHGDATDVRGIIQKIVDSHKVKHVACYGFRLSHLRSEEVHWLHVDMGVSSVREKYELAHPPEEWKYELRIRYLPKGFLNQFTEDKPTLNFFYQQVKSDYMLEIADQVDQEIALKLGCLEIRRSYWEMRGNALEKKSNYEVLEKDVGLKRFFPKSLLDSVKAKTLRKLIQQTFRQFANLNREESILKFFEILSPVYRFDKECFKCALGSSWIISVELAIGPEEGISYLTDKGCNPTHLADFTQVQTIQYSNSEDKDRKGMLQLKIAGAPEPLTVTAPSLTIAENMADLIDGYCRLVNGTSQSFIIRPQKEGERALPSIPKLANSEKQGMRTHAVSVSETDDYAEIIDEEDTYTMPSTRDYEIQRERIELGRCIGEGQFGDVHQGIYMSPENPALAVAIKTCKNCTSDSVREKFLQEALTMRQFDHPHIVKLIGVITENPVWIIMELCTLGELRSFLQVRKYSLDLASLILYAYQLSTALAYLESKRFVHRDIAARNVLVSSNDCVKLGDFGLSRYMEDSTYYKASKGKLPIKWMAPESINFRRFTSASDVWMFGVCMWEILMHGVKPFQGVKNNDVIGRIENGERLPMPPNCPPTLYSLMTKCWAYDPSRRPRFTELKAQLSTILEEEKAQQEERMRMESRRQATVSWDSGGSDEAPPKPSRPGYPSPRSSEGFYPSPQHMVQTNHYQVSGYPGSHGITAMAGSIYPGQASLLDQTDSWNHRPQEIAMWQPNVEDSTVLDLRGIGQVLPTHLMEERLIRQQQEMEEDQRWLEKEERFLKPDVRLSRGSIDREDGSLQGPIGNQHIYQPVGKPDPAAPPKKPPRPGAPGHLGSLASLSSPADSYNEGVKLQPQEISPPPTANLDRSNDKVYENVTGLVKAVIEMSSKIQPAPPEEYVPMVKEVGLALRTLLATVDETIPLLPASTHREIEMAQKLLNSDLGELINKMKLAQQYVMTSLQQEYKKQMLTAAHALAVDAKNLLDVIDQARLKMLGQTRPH
Concanavalin-A (Canavalia ensiformis), sequence (P02866 whole entry, looked up): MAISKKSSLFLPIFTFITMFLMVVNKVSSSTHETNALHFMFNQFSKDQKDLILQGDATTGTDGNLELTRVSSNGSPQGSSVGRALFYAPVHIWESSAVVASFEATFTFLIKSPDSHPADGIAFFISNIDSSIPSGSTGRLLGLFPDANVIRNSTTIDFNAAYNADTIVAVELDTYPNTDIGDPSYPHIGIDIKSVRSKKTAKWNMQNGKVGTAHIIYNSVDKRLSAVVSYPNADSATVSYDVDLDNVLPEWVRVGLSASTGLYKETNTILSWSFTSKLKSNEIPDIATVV
Fibroblast growth factor 2 (Homo sapiens), sequence (P09038 whole entry, looked up): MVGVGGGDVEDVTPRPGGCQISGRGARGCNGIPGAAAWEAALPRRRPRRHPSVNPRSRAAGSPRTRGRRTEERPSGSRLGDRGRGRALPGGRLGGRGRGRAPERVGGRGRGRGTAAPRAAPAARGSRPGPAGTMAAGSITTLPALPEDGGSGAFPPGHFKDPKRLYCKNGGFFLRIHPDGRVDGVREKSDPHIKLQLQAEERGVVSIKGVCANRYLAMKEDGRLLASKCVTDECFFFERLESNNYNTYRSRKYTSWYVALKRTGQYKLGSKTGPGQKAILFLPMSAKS
Albumin (Bos taurus), sequence (P02769 whole entry, looked up): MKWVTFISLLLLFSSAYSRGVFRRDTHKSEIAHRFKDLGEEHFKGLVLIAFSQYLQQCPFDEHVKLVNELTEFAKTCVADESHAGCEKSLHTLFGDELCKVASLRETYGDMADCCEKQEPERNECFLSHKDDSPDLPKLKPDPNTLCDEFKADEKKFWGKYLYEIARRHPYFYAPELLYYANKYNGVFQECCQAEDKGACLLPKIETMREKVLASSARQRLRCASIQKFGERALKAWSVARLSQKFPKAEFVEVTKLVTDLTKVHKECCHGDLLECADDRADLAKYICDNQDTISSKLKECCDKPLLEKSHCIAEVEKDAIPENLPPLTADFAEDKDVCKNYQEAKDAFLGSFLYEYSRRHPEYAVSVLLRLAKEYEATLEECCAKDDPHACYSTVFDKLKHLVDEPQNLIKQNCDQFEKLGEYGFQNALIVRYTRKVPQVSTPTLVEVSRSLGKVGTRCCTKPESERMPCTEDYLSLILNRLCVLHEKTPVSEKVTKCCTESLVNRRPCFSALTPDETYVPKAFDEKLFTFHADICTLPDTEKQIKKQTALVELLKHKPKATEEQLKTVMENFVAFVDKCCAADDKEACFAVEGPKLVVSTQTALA
Follistatin (Homo sapiens), sequence (P19883 whole entry, looked up): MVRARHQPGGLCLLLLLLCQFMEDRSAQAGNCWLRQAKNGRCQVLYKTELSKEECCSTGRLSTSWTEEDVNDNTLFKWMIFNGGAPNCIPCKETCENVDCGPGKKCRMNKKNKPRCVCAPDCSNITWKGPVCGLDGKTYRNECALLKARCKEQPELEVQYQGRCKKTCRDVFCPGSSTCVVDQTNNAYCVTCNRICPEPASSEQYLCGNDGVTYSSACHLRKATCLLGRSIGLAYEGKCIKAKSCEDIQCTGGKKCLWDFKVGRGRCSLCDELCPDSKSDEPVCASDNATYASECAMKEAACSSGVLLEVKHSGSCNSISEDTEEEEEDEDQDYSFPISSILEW

On to `CCOc1cc(C(O)C2C=CC3C(=O)NC(=O)C3N2Nc2ccc(Cl)cc2Cl)ccc1O` (stereo not given), for which the composite z-score was -0.671 in the assay with Albumin (Bos taurus); -0.152 in [2]; -0.0601 in assay [3]; 0.797 in [4]; 1.23 in assay [5]; -0.587 in assay [6]. Besides, the composite z-score in the assay on Sam68 (KHDRBS1) is -1.94; in assay [7], -0.157; in [8] it was -0.915; in [9], -0.254; in assay [10], -0.537; in assay [11], 0.725. The composite z-score in assay [12] is 0.332; in assay [13], -0.403; in assay [14] it was -0.744; in the assay on Lefty1, -1.33; in assay [16], 0.235. Also, the composite Z-score in [1] is 0.568 (inactive). Moreover, the z-score is -0.262 in assay [15] and 0.445 (inactive) in [17].

For the compound `C=CCNC(=O)[C@@H]1[C@H]2C(=O)O[C@H](c3ccccc3)[C@H](c3ccccc3)N2[C@H](c2ccccc2OCCO)[C@@]12C(=O)Nc1ccc(C#CCC(C(=O)OC)C(=O)OC)cc12`, the composite z-score with Albumin (Bos taurus) was -0.0735; in assay [2], 0.514; in assay [3], 0.283; in assay [4], 0.648; in assay [5] it was 1.66; in [6], 1.62. Also, the composite z-score was 1.27 in the assay with Sam68 (KHDRBS1); -0.14 in assay [7]; 0.727 in assay [8]; 1.03 in assay [9]; 1.2 in [10]; 0.978 in assay [11]. The composite z-score in assay [12] was 0.0251; in [13], 0.67; in [14] it was 0.335; in the assay on Lefty1, -0.0767; in assay [16] it was 0.551. Further, the composite Z-score in assay [1] was 0.822 (inactive). Besides, the z-score was -1.44 in [15] and -0.238 (inactive) in assay [17].

`C=C[C@H](C)[C@H](OC(=O)Nc1ccc(SC)cc1)c1ccc(OCCO)cc1`: the composite z-score with Albumin (Bos taurus) was 0.548; in assay [2], -0.0647; in [3], -0.0533; in [4], 0.575; in [5], 2.19; in assay [6], 0.277. Further, the composite z-score in the assay with Sam68 (KHDRBS1) worked out at 1.06; in [7] it was 0.516; in assay [8] it was 1.04; in [9], 0.677; in [10], 1.05; in assay [11], 0.0085. The composite z-score in assay [12] was 0.519; in [13] it was 0.376; in assay [14], 1.2; in the assay on Lefty1 it was 0.427; in [16] it was 1.07. In [1], the composite Z-score is 2.78 (inactive). The z-score is -1.38 in assay [15] and -7.94 (inactive) in assay [17].

On to `CC(C)(C)OC(=O)COc1cccc(C(=O)CCN2CCOCC2)c1`, for which the composite z-score in the assay with Albumin (Bos taurus) was 0.217; in [2], -0.0119; in [3], -0.074; in assay [4], -0.382; in [5] it was 0.258; in assay [6], -0.281. Further, the composite z-score in the assay with Sam68 (KHDRBS1) was 0.656; in assay [7] it was 0.309; in [8], -0.244; in [9], -0.413; in assay [10], 0.355; in assay [11], -0.272. Moreover, the composite z-score is 0.226 in [12]; -0.35 in [13]; -0.284 in assay [14]; -0.57 in the assay on Lefty1; -0.0945 in assay [16]. In assay [1], the composite Z-score was 0.784 (inactive). Moreover, the values for the z-score in assay [15] and in [17] were 0.583 and -2.13 (inactive), respectively.

For `CCCCCN1CC=CC23O[C@@H]4C=CCCOC(=O)C4[C@H]2C(=O)N(CCCCCCO)[C@@H]3C1=O` (stereo not given in full), the composite z-score with Albumin (Bos taurus) was -0.587; in assay [2] it was -0.252; in assay [3], -0.203; in [4], 0.861; in assay [5], 2.33; in [6] it was 0.0488. Also, the composite z-score with Sam68 (KHDRBS1) is 0.0067; in assay [7], -0.856; in assay [8], -0.52; in [9] it was 2.82; in assay [10], -0.0566; in assay [11] it was -0.0757. Also, the composite z-score in [12] was -1.21; in [13], -0.444; in [14], -0.439; in the assay with Lefty1, -0.0715; in [16], -0.411. Moreover, in assay [1], the composite Z-score is 0.976 (inactive). Further, the z-score in [15] was 0.608; in [17] it was -0.086 (inactive).

Consider `CO[C@H]1O[C@H](CO)[C@@H](OC(=O)CCc2ccccc2)[C@@H]2OC(=O)[C@@H](Cc3ccccc3)C/C=C/C[C@H](Cc3ccccc3)C(=O)O[C@@H]12`, for which the composite z-score was 0.0544 with Albumin (Bos taurus); -0.0014 in assay [2]; -0.0861 in assay [3]; 0.116 in assay [4]; 0.88 in [5]; 0.338 in [6]. In addition, the composite z-score is 1.13 with Sam68 (KHDRBS1); 0.0642 in assay [7]; 0.6 in [8]; 0.623 in assay [9]; 1.03 in [10]; 0.178 in assay [11]. Further, the composite z-score stood at 0.28 in [12]; 1.28 in [13]; 1.31 in assay [14]; 0.396 with Lefty1; 0.0856 in assay [16]. In addition, the composite Z-score in assay [1] is -0.0061 (inactive). In addition, the z-score in assay [15] was 2.11; in [17], 0.769 (inactive).

Turning to `COC(=O)c1c(CC[C@@H](CO)NC(=O)N[C@@H](C)Cn2cc(-c3ccccn3)nn2)oc(C(C)=O)c1C(=O)OC`, the composite z-score with Albumin (Bos taurus) was -0.373; in assay [2], 0.11; in assay [3], -0.0995; in [4] it was 0.708; in [5], 0.267; in assay [6] it was -0.555. In addition, the composite z-score with Sam68 (KHDRBS1) is 0.871; in assay [7], 0.204; in assay [8], 0.743; in [9], 1.73; in assay [10], -0.0012; in [11], -0.291. Besides, the composite z-score in assay [12] was -0.676; in assay [13], 1.28; in assay [14] it was 0.707; with Lefty1, 0.936; in assay [16] it was 0.184. The composite Z-score in [1] was 0.615 (inactive). Also, the z-score in [15] is -0.467; in [17], 0.641 (inactive).

As to `CCCC=C(CCC)[C@@H](NS(=O)(=O)c1ccc(C(F)(F)F)cc1)c1ccccc1`, the composite z-score was -0.127 in the assay with Albumin (Bos taurus); 0.149 in assay [2]; 0.115 in assay [3]; 0.0051 in assay [4]; 1.34 in assay [5]; -0.122 in [6]. Further, the composite z-score with Sam68 (KHDRBS1) was 0.42; in assay [7], -0.732; in [8], 0.277; in assay [9], 0.294; in [10], 0.887; in [11], 0.672. In addition, the composite z-score is 0.698 in [12]; 0.225 in assay [13]; -0.148 in assay [14]; -0.141 in the assay on Lefty1; 0.663 in assay [16]. In addition, the composite Z-score in assay [1] was 0.404 (inactive). For the same compound, the z-score in assay [15] was -2.69; in [17] it was 2.72 (inactive).

For `C=C[C@@H](CO)N(Cc1ccc(OC)cc1)S(=O)(=O)c1ccc(Br)cc1`, the composite z-score in the assay with Albumin (Bos taurus) was 0.131; in assay [2], -0.147; in [3], -0.0078; in assay [4] it was 0.352; in assay [5], 0.31; in [6], -0.345. Further, the composite z-score was found to be 0.388 with Sam68 (KHDRBS1); 0.231 in assay [7]; 0.241 in assay [8]; 1.53 in assay [9]; 0.687 in assay [10]; 0.188 in assay [11]. The composite z-score is -0.0952 in assay [12]; 0.351 in assay [13]; 0.965 in assay [14]; -0.327 in the assay with Lefty1; 0.316 in assay [16]. The composite Z-score in [1] is -0.0461 (inactive). Also, the z-score is 0.739 in assay [15] and 0.356 (inactive) in [17].
